Measured values: PubChem BioAssay (NCATS)
Results filed as inconclusive are left out. Entries that show only a call come without a potency. A number with no mark means an inactive call. Active and inactive are the calls of the source. The call rests on the fitted dose curve; in most records, active means well fitted curve in the direction sought with a large enough effect; inconclusive means small, poorly fitted or top-dose-only effect, or another doubt; inactive means no such curve, though single readings can be large; an effect the other way counts as inactive or inconclusive. Where a SMILES comes first, the peptide text is derived from it. [ ]: non-standard residue; d: D form. pGlu = O=C1CC[C@@H](C(=O)O)N1

Tests used:
[1] = system: UISO; assay: qHTS assay to identify novel small-molecules to repurpose for Merkel cell carcinoma treatment (AID 1296009); details: MCC and control cell lines, CellTiter-Glo viability, 72 h; series mostly up to 46 µM; further: nearly all actives have a fitted effect of over 60% in size; further: potency means the concentration at half of the fitted maximal effect
Outline: (§1)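 Cells were incubated with compound for 72 hr at 37 degree celsius before CellTiter-Glo addition. Luminescence was normalized with no-cell wells as full cytotoxicity and DMSO as baseline.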

[2] = system: WaGa; assay: as above; details: MCC and control cell lines, CellTiter-Glo viability, 72 h; series mostly up to 46 µM
Outline: as §1

[3] = system: C33A; assay: Primary qHTS to identify gynecologic anti-cancer compounds using libraries of approved drugs and bioactive compounds (AID 1345084); details: Gynecologic cancer cell panel viability, ATPlite luminescence, 48 h; series mostly up to 57.5 µM; further: nearly all actives have a fitted effect of over 55% in size
Outline: (§2)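 ATP-based viability (ATPlite), 1,000 cells/well, 16 h pre-incubation, 48 h compound at 37 C, 5% CO2, 15 min RT before read.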

[4] = system: CAOV3; assay: as above; details: Gynecologic cancer cell panel viability, ATPlite luminescence, 48 h; series mostly up to 57.5 µM
Outline: as §2

[5] = system: CASKI; assay: as above; details: Gynecologic cancer cell panel viability, ATPlite luminescence, 48 h; series mostly up to 57.5 µM
Outline: as §2

[6] = system: Es-2; assay: as above; details: Gynecologic cancer cell panel viability, ATPlite luminescence, 48 h; series mostly up to 57.5 µM
Outline: as §2

[7] = system: HeLa; assay: as above; details: Gynecologic cancer cell panel viability, ATPlite luminescence, 48 h; series mostly up to 57.5 µM
Outline: as §2

[8] = system: Hek293T; assay: as above; details: Gynecologic cancer cell panel viability, ATPlite luminescence, 48 h, control line for the selectivity index; series mostly up to 57.5 µM
Outline: as §2

[9] = system: JEG-3; assay: as above; details: Gynecologic cancer cell panel viability, ATPlite luminescence, 48 h; series mostly up to 57.5 µM
Outline: as §2

[10] = system: OV90; assay: as above; details: Gynecologic cancer cell panel viability, ATPlite luminescence, 48 h; series mostly up to 57.5 µM
Outline: as §2

[11] = system: PA-1; assay: as above; details: Gynecologic cancer cell panel viability, ATPlite luminescence, 48 h; series mostly up to 57.5 µM
Outline: as §2

[12] = system: SKOV3; assay: as above; details: Gynecologic cancer cell panel viability, ATPlite luminescence, 48 h; series mostly up to 57.5 µM
Outline: as §2

[13] = system: Tov-21-G; assay: as above; details: Gynecologic cancer cell panel viability, ATPlite luminescence, 48 h; series mostly up to 57.5 µM
Outline: as §2

[14] = system: Tov112D; assay: as above; details: Gynecologic cancer cell panel viability, ATPlite luminescence, 48 h; series mostly up to 57.5 µM
Outline: as §2

[15] = Drug repurposing screens with cells derived from glioblastoma tumor samples (AID 1345199); details: GBM patient neurospheres viability, ATP luminescence, 48 h; further: nearly all actives have a fitted effect of over 40% in size; further: potency means the concentration at half of the fitted maximal effect
Outline: (§3)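 Four patient lines of CD133+ GBM neurospheres were screened at several concentrations; hits were retested in those lines plus three slower-growing GBM lines, using 48-hour treatment and ATP-based viability.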

[16] = system: astro; assay: as above; details: viability, ATP luminescence, 48 h; series mostly up to 45.9 µM
Outline: as §3

[17] = at 45.9 µM (top of the series), tumour line B
[18] = at 45.9 µM (top of the series), tumour line D
[19] = at 46 µM (top of the series), tumour line A
[20] = at 46.1 µM (top of the series), tumour line C

| Compound | Potency [1] | Potency [2] | Potency [3] | Potency [4] | Potency [5] | Potency [6] | Potency [7] | Potency [8] | Potency [9] | Potency [10] | Potency [11] | Potency [12] | Potency [13] | Potency [14] | activity, negative = cell killing [15, 17] | activity, negative = cell killing [15, 18] | activity, negative = cell killing [15, 19] | activity, negative = cell killing [15, 20] | Potency [16] | Potency ([15]; tumour line A) |
| --- | --- | --- | --- | --- | --- | --- | --- | --- | --- | --- | --- | --- | --- | --- | --- | --- | --- | --- | --- | --- |
| CCNC(=O)[C@@H]1CCCN1C(=O)[C@H](CCCN=C(N)N)NC(=O)[C@H](CC(C)C)NC(=O)CNC(=O)[C@H](Cc1ccc(O)cc1)NC(=O)[C@H](CO)NC(=O)[C@H](Cc1c[nH]c2ccccc12)NC(=O)[C@H](Cc1cnc[nH]1)NC(=O)[C@@H]1CCC(=O)N1 ([pGlu]HWSYGLRP-NHEt) | inactive | inactive | inactive | inactive | inactive | inactive | inactive | inactive | inactive | inactive | inactive | inactive | inactive | inactive |  |  |  |  |  |  |
| COCCc1ccc(OCC2CO2)cc1 (configuration not stated) | inactive | inactive | inactive | inactive | inactive | inactive | inactive | inactive | inactive | inactive | inactive | inactive | inactive | inactive |  |  |  |  |  |  |
| O=C(CCCCCCCCC#CI)Oc1ccccc1 | inactive | 11.9 µM (active) | inactive | inactive | inactive | inactive | inactive | inactive | inactive | inactive | inactive | inactive | inactive | inactive | -16.2% | -0.884% | -21.9% | -10.1% | inactive |  |
| O=C1OC2(c3ccccc31)c1cc(I)c(O)c(I)c1Oc1c2cc(I)c(O)c1I | inactive | inactive | inactive | inactive | inactive | inactive | inactive | inactive | inactive | inactive | inactive | inactive | inactive | inactive | -23.6% |  |  |  |  | 11.2 µM (active) |
| Cc1oc(=O)oc1COC(=O)[C@@H]1N2C(=O)[C@@H](NC(=O)[C@H](N)c3ccccc3)[C@H]2SC1(C)C | inactive | inactive | inactive | inactive | inactive | inactive | inactive | inactive | inactive | inactive | inactive | inactive | inactive | inactive |  |  |  |  |  |  |
| CCCC(=O)Nc1ccc(O)c(C(C)=O)c1 | inactive | inactive | inactive | inactive | inactive | inactive | inactive | inactive | inactive | inactive | inactive | inactive | inactive | inactive |  |  |  |  |  |  |
| CCC(=O)O[C@]1(C(=O)COC)[C@@H](C)C[C@H]2[C@@H]3CCC4=CC(=O)C=C[C@]4(C)C3(F)[C@@H](O)C[C@@]21C (some centres not stated) | inactive | inactive | inactive | inactive | inactive | inactive | inactive | inactive | inactive | inactive | inactive | inactive | inactive | inactive |  |  |  |  |  |  |
| CC(C)(Oc1ccc(Cl)cc1)C(=O)OCCCOC(=O)C(C)(C)Oc1ccc(Cl)cc1 | inactive | inactive | inactive | inactive | inactive | inactive | inactive | inactive | inactive | inactive | inactive | inactive | inactive | inactive |  |  |  |  |  |  |
| Oc1ccccc1-c1nnco1 | inactive | inactive | inactive | inactive | inactive | inactive | inactive | inactive | inactive | inactive | inactive | inactive | inactive | inactive |  |  |  |  |  |  |
| CCN(CC)CC(=O)Nc1c(C)cccc1C(=O)OC | inactive | inactive | inactive | inactive | inactive | inactive | inactive | inactive | inactive | inactive | inactive | inactive | inactive | inactive |  |  |  |  |  |  |
| Cc1ccc(-c2ccccc2C#N)cc1 | inactive | inactive | inactive | inactive | inactive | inactive | inactive | inactive | inactive | inactive | inactive | inactive | inactive | inactive |  |  |  |  |  |  |
| O=C(O)Cn1cnnn1 | inactive | inactive | inactive | inactive | inactive | inactive | inactive | inactive | inactive | inactive | inactive | inactive | inactive | inactive |  |  |  |  |  |  |
| O=C(NN1CCCC1)NS(=O)(=O)c1ccc(Cl)cc1 | inactive | inactive | inactive | inactive | inactive | inactive | inactive | inactive | inactive | inactive | inactive | inactive | inactive | inactive | 1.6% | -25.9% |  | 2.27% | inactive |  |
| O=C(CCCCC(=O)Nc1c(I)cc(I)c(C(=O)O)c1I)Nc1c(I)cc(I)c(C(=O)O)c1I | inactive | inactive | inactive | inactive | inactive | inactive | inactive | inactive | inactive | inactive | inactive | inactive | inactive | inactive | 0.519% | -19.2% | -28.1% | 4.23% | inactive |  |
